Activity calls are given as the source filed them. Unless noted, no rule for the calls is given here.
Experiments:
[1] = compounds altering circadian rhythm period length – cell-based, LOPAC library, luminescence reporter (AID 2774); details: circadian reporter cells, at 7 µM, actives lie on both sides;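 also: values are relative to mean of DMSO wells on each plate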
[2] = test system: Hepatitis C virus NS3 helicase; assay: blockers of NS3h binding to ssDNA – biochemical, fluorescence polarization, LOPAC1280 library, primary screen (AID 687035; in the data active = inhibition above about 37%); details: Purified HCV NS3 helicase, Cy5-dT15 ssDNA binding fluorescence polarization; stronger effect = higher value; concentration not given here
[3] = compounds altering Cy5-DNA-NS3h complex signal – biochemical, LOPAC1280, artefact control for HCV NS3 helicase inhibitor project (AID 687037); details: Cy5-DNA-NS3h complex fluorescence interference counterscreen
[4] = viability loss with induced miR-34 in A549 – imaging, A549 dox-inducible miR-34, nuclei and caspase counts, primary screen (AID 1347080;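 active = compounds whose cell count with miR-34 switched on is under 0.7 times the count with it off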); details: A549 miR-34 inducible, Hoechst nuclei count, 48 h
[5] = blockers of cellular phospholipid synthesis – cell-based, LOPAC library, screen 4, primary screen (AID 1347384); details: animal cells, phospholipid biosynthesis inhibition screen; at 10 µM
[6] = galactose survival enhancers in mitochondrial complex I cybrids – cell-based, galactose medium, ATP luminescence, primary screen (AID 1645843;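 active = z-score of at least 1.8 in each of two replicates, scored against plate mean and spread of sample wells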;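 also: positive z means more ATP and so rescue of galactose-driven cybrid death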); details: complex I mutant cybrid cells, 72 h, stronger effect = higher value
[7] = stronger effect = lower value, cell number ratio, induced over uninduced
[8] = measured here: relative caspase fold change +Dox/-Dox
[9] = measured here: total cells with miR-34 induction, stronger effect = lower value
[10] = measured here: total cells without miR-34 induction

Structure (SMILES) | period change [1] | inhibition [2] | fluorescence ratio (interference) [3] | fold change [4, 7] | fold change [4, 8] | cell count [4, 9] | cell count [4, 10] | outcome [5] | z-score [6]
Cn1c(=O)c2c(nc(/C=C/c3cccc(Cl)c3)n2C)n(C)c1=O | 0.15 h (inactive) | -2% (inactive) | 1 (inactive) | 1.03 (inactive) | 1.2 | 9630 | 9370 | inactive | 1.26 (inactive)
Nc1nc(Cl)nc2c1ncn2[C@@H]1O[C@H](COP(=O)(O)OP(=O)(O)OP(=O)(O)O)[C@H](O)C1O (stereo partly drawn) | -0.055 h (inactive) | 37% (active) | 1 (inactive) | 1.14 (inactive) | 1.19 | 2920 | 2560 | inactive | 0.235 (inactive)
N=C(N)c1ccc(N)cc1 | -0.005 h (inactive) | -2% (inactive) | 1 (inactive) | 0.998 (inactive) | 2.25 | 8960 | 8980 | inactive | -0.075 (inactive)
CC1CN(S(=O)(=O)c2cccc3cnccc23)CCN1 (stereo not drawn) | 0.475 h (inactive) | -6% (inactive) | 0.9 (inactive) | 1.09 (inactive) | 0.736 | 11600 | 10600 | inactive | 0.18 (inactive)
N[C@@H](Cc1cnc[nH]1)C(=O)O | 0.03 h (inactive) | 0% (inactive) | 1.1 (inactive) | 0.99 (inactive) | 1.08 | 9970 | 10100 | inactive | 0.865 (inactive)
OC[C@H]1NC[C@@H](O)[C@@H]1O | -0.11 h (inactive) | -3% (inactive) | 1 (inactive) | 0.888 (inactive) | 1.22 | 8680 | 9770 | inactive | 0.015 (inactive)
Nc1nc2c(nc(Br)n2C2OC3COP(=O)(O)O[C@@H]3C2O)c(=O)[nH]1 (stereo partly drawn) | -0.01 h (inactive) | -2% (inactive) | 1 (inactive) | 1.05 (inactive) | 1.74 | 10000 | 9530 | inactive | 0.555 (inactive)
O=C(O)CC1CCCc2ccccc2C1O (stereo not drawn) | 0.085 h (inactive) | -4% (inactive) | 1 (inactive) | 1.02 (inactive) | 1.73 | 10700 | 10500 | inactive | 0.315 (inactive)
C[C@H](Cc1ccccc1)Nc1ncnc2c1ncn2[C@@H]1O[C@H](CO)[C@H](O)C1O (stereo partly drawn) | -0.12 h (inactive) | -8% (inactive) | 1 (inactive) | 1.08 (inactive) | 0.57 | 9860 | 9130 | inactive | 1.45 (inactive)
NOCC(=O)O | -0.075 h (inactive) | -1% (inactive) | 1 (inactive) | 1.12 (inactive) | 1.94 | 9990 | 8920 | inactive | 0.555 (inactive)
Fc1ccc(C(OCCCc2cnc[nH]2)c2ccc(F)cc2)cc1 | 0.11 h (inactive) | -1% (inactive) | 1 (inactive) | 0.951 (inactive) | 0.647 | 8620 | 9060 | inactive | -1.19 (inactive)
O=C(O)C1CCNCC1 | -0.105 h (inactive) | -2% (inactive) | 1 (inactive) | 1.1 (inactive) | 0.954 | 10700 | 9760 | inactive | 0.31 (inactive)
CC(N)=O | -0.19 h (inactive) | 0% (inactive) | 0.9 (inactive) | 1.08 (inactive) | 1.34 | 10600 | 9870 | inactive | 1.1 (inactive)
OC1(c2ccc(Cl)cc2)CCN(Cc2c[nH]c3ccccc23)CC1 | 0.165 h (inactive) | -8% (inactive) | 0.9 (inactive) | 1.01 (inactive) | 1.16 | 7020 | 6940 | inactive | -0.735 (inactive)
NC1(C(=O)O)CCc2cc(C(=O)O)ccc21 (stereo not drawn) | 0.185 h (inactive) | -1% (inactive) | 1 (inactive) | 0.993 (inactive) | 1.76 | 10900 | 11000 | inactive | 0.185 (inactive)
NC(=O)c1ccccc1 | -0.185 h (inactive) | 0% (inactive) | 1 (inactive) | 0.988 (inactive) | 1.76 | 9430 | 9540 | inactive | 0.385 (inactive)
C[C@@H]1C(=O)NC2=Nc3cccc(Cl)c3CN21 | 0.025 h (inactive) | 0% (inactive) | 1 (inactive) | 0.957 (inactive) | 1.63 | 9040 | 9450 | inactive | 0.635 (inactive)
C[C@H](O)C(=O)C1=Nc2c(nc(N)[nH]c2=O)NC1 | 0.19 h (inactive) | -3% (inactive) | 0.9 (inactive) | 0.965 (inactive) | 1.64 | 10200 | 10500 | inactive | 0.4 (inactive)
CC[C@@H](C)[C@H]1O[C@]2(CC[C@@H]1C)C[C@@H]1C[C@@H](C/C=C(\C)[C@@H](O[C@H]3C[C@H](OC)[C@@H](O[C@H]4C[C@H](OC)[C@@H](O)[C@H](C)O4)[C@H](C)O3)[C@@H](C)/C=C/C=C3\CO[C@@H]4[C@H](O)C(C)=C[C@@H](C(=O)O1)[C@]34O)O2 | 0.095 h (inactive) | -2% (inactive) | 1 (inactive) | 0.888 (inactive) | 0.534 | 1760 | 1980 | inactive | -1.29 (inactive)
Nc1nc2[nH]c(=O)cnc2c(=O)[nH]1 | 0 h (inactive) | -5% (inactive) | 1 (inactive) | 1.09 (inactive) | 0.997 | 10400 | 9560 | inactive | 0.655 (inactive)
NCC(O)C1CCCCCCC1 (stereo not drawn) | -0.04 h (inactive) | -3% (inactive) | 1 (inactive) | 0.963 (inactive) | 1.08 | 9960 | 10300 | inactive | 0.085 (inactive)
O=Nc1ccc2oc(=O)ccc2c1 | -0.05 h (inactive) | -2% (inactive) | 1 (inactive) | 1.06 (inactive) | 0.992 | 10200 | 9600 | inactive | -1.25 (inactive)

Source: PubChem BioAssay
